Measurements reported in PubChem BioAssay (NCATS).
Inconclusive results are not listed. Activity calls are given as the source filed them. Calls come from the whole dose curve; as a rule, active = well fitted cell-killing curve with a large enough effect; inconclusive = small, poorly fitted or top-dose-only effect, or effect the other way; inactive = no such curve, though single readings can be large or run the other way.

Assays:
[1] = Quantitative High-Throughput drug screen in 47 multiple myeloma cell lines against the NCATS MIPE library collection: INA6_PLB cell viability assay (AID 1918965; note: nearly all actives have a fitted effect of over 55% in size)
Method in brief: (§1)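 Approved and investigational drugs from MIPE 4.0 were added by pin tool to 500 cells per well. After 48 hours at 37C, ATP-based CellTiter-Glo luminescence indicated remaining viability.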

[2] = Quantitative High-Throughput drug screen in 47 multiple myeloma cell lines against the NCATS MIPE library collection: H1112_PLB cell viability assay (AID 1918967; note: nearly all actives have a fitted effect of over 30% in size)
Method in brief: as §1

[3] = Quantitative High-Throughput drug screen in 47 multiple myeloma cell lines against the NCATS MIPE library collection: Karpas25_ECACC cell viability assay (AID 1918968; note: nearly all actives have a fitted effect of over 35% in size)
Method in brief: as §1

[4] = Quantitative High-Throughput drug screen in 47 multiple myeloma cell lines against the NCATS MIPE library collection: JJN3_DSMZ cell viability assay (AID 1918966; note: nearly all actives have a fitted effect of over 50% in size)
Method in brief: as §1

[5] = Quantitative High-Throughput drug screen in 47 multiple myeloma cell lines against the NCATS MIPE library collection: JIM1_ECACC cell viability assay (AID 1918964)
Method in brief: as §1

[6] = Quantitative High-Throughput drug screen in 47 multiple myeloma cell lines against the NCATS MIPE library collection: KMS27_JCRB cell viability assay (AID 1918970); note: nearly all actives have a fitted effect of over 30% in size
Method in brief: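 Myeloma cells (500 per well) were exposed to MIPE 4.0 compounds for 48 h at 37 °C, 5% CO2; viability was read as ATP luminescence with CellTiter-Glo, normalized to DMSO-only (100%) and media-only (0%) wells.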

[7] = Quantitative High-Throughput drug screen in 47 multiple myeloma cell lines against the NCATS MIPE library collection: KMS12BM_JCRB cell viability assay (AID 1918971); note: nearly all actives have a fitted effect of over 35% in size
Method in brief: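 Myeloma cells (500 per well) were exposed to MIPE 4.0 compounds by pin transfer and incubated 48 hours at 37C, 5% CO2. Viability was read as ATP by CellTiter-Glo luminescence, normalised to DMSO (100%) and media-only (0%) wells.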

[8] = Quantitative High-Throughput drug screen in 47 multiple myeloma cell lines against the NCATS MIPE library collection: KMS12PE_JCRB cell viability assay (AID 1918972); note: nearly all actives have a fitted effect of over 30% in size
Method in brief: as §1

[9] = Quantitative High-Throughput drug screen in 47 multiple myeloma cell lines against the NCATS MIPE library collection: KMS20_JCRB cell viability assay (AID 1918973); note: nearly all actives have a fitted effect of over 45% in size
Method in brief: as §1

[10] = Quantitative High-Throughput drug screen in 47 multiple myeloma cell lines against the NCATS MIPE library collection: KMS21BM_JCRB cell viability assay (AID 1918974); conditions: ATP luminescence, 48 h; viability: at 45.8 µM (top of the series) unless noted
Method in brief: as §1
Potency is the fitted concentration of half-maximal effect.

O=c1c(O)c(-c2ccc(O)c(O)c2)oc2cc(O)cc(O)c12
active: Potency [1] 11.8 µM | Potency [2] 20.9 µM | Potency [3] 16.6 µM

CC(COc1ccccc1)N(CCCl)Cc1ccccc1 (stereo not drawn)
inactive: Potency [1] | Potency [4] | Potency [3]

OCCN(CCO)c1nc(N2CCCCC2)c2nc(N(CCO)CCO)nc(N3CCCCC3)c2n1
active: Potency [5] 23.5 µM | Potency [4] 23.5 µM | Potency [3] 26.4 µM | Potency [6] 20.9 µM | Potency [7] 26.4 µM | Potency [8] 23.5 µM

CNCCCC12CCC(c3ccccc31)c1ccccc12
active: Potency [1] 16.6 µM | Potency [4] 20.9 µM | Potency [2] 26.4 µM | Potency [3] 23.5 µM | Potency [6] 20.9 µM | Potency [7] 23.5 µM | Potency [8] 10.5 µM | Potency [9] 13.2 µM | Potency [10] 11.8 µM

CC(CCc1ccc(O)cc1)NCCc1ccc(O)c(O)c1 (stereo not drawn)
active: Potency [1] 18.7 µM | Potency [4] 14.8 µM | Potency [3] 18.7 µM | Potency [6] 18.7 µM | Potency [7] 14.8 µM | Potency [8] 20.9 µM
inactive: Potency [9]

CN(C)C(=N)N=C(N)N
inactive: Potency [1] | Potency [2] | Potency [3] | Potency [6] | Potency [8] | Potency [9]

Cn1c(=O)c2c(ncn2C)n(C)c1=O
inactive: Potency [1] | Potency [4] | Potency [2] | Potency [7] | Potency [8]

NC(CO)C(=O)NNCc1ccc(O)c(O)c1O (stereo not drawn)
active: Potency [4] 11.8 µM | Potency [7] 20.9 µM
inactive: Potency [1] | Potency [2] | Potency [3] | Potency [6] | Potency [8]

Cc1cn([C@H]2C=C[C@@H](CO)O2)c(=O)[nH]c1=O
inactive: Potency [5] | Potency [2] | Potency [6] | Potency [8]
active: Potency [3] 12.1 µM | viability [10] 91.7% [at 92.2 µM]

CCC1(C)CC(=O)NC1=O (stereo not drawn)
inactive: Potency [1] | Potency [2] | Potency [3] | Potency [6] | Potency [8]
active: Potency [7] 1.18 µM

Clc1ccc2nsnc2c1NC1=NCCN1
inactive: Potency [1] | Potency [2] | Potency [3] | Potency [6]

CN(C)C(=O)C(CCN1CCC(O)(c2ccc(Cl)cc2)CC1)(c1ccccc1)c1ccccc1
active: Potency [1] 18.7 µM | Potency [4] 18.7 µM | Potency [3] 18.7 µM | Potency [9] 14.8 µM
inactive: Potency [6] | Potency [8]

Nc1nnc(-c2cccc(Cl)c2Cl)c(N)n1
inactive: Potency [5] | Potency [6]
active: Potency [3] 20.9 µM

COc1ccc(C2CNC(=O)C2)cc1OC1CCCC1 (stereo not drawn)
inactive: Potency [5] | Potency [2] | Potency [6] | Potency [7] | Potency [8] | Potency [9]

CCOC(=O)Nc1ccc(NCc2ccc(F)cc2)nc1N
inactive: Potency [2] | Potency [3] | Potency [7]
active: Potency [1] 14.8 µM | Potency [6] 18.7 µM

CC(C)(C)C(=O)Oc1ccc(S(=O)(=O)Nc2ccccc2C(=O)NCC(=O)O)cc1
inactive: Potency [5] | Potency [6] | Potency [7] | Potency [8]
active: Potency [2] 18.7 µM

COc1nc(C)nc(Cl)c1NC1=NCCN1
inactive: Potency [5] | Potency [6] | Potency [7] | Potency [8]
active: Potency [2] 7.43 µM | Potency [3] 9.35 µM | Potency [9] 9.35 µM

CN1CCC(=C2c3ccccc3C=Cc3ccccc32)CC1
active: Potency [1] 11.8 µM | Potency [2] 11.8 µM | Potency [3] 7.43 µM | Potency [6] 23.5 µM | Potency [8] 20.9 µM | Potency [9] 9.35 µM

CN1CCN(C2=Nc3cc(Cl)ccc3Nc3ccccc32)CC1
active: Potency [3] 26.4 µM
inactive: Potency [5] | Potency [6] | Potency [7]

CC1(CN2CCC(n3c(=O)[nH]c4ccccc43)CC2)OCc2ccccc2-n2cccc21 (stereo not drawn)
inactive: Potency [8]
active: Potency [1] 14.8 µM | Potency [2] 8.33 µM | Potency [3] 13.2 µM | Potency [7] 16.6 µM

NCCc1cnc[nH]1
inactive: Potency [1] | Potency [4] | Potency [2] | Potency [3] | Potency [6] | Potency [7] | Potency [8]

Cn1c(=O)c2[nH]cnc2n(C)c1=O
inactive: Potency [1] | Potency [2] | Potency [3] | Potency [6] | Potency [7] | Potency [8] | Potency [9]

Clc1ccc2c(c1)C(N1CCNCC1)=Nc1ccccc1O2
inactive: Potency [5] | Potency [8]
active: Potency [3] 14.8 µM | Potency [9] 20.9 µM

COc1cc2nc(N3CCN(C(=O)c4ccco4)CC3)nc(N)c2cc1OC
active: Potency [1] 8.33 µM | Potency [2] 16.6 µM | Potency [3] 7.43 µM | Potency [6] 9.35 µM | Potency [8] 7.43 µM | Potency [9] 8.33 µM

NCCCCCC(=O)O
inactive: Potency [5] | Potency [2] | Potency [3] | Potency [7] | Potency [9]
active: Potency [4] 0.0187 µM

NC12CC3CC(CC(C3)C1)C2
inactive: Potency [4] | Potency [7]
active: Potency [1] 26.4 µM | Potency [3] 0.118 µM
